Experiments:
[1] = tested on: Human papillomavirus type 1a protein E7 (residues 44-93); assay: small molecules binding HPV E7 44-93 – biochemical, small-molecule microarray, residues 44-93, 635 nm fluorescence, primary screen (AID 1108); conditions: fluorescence 635 nm, higher = more signal;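 also: E7 fragment applied at 1 µg/mL in TBST for 1 h at 4 C; score combines spot fluorescence with its signal to noise ratio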
[2] = hepatitis C replication reporter changes, two-sided – Huh7 cells, luciferase reporter, HCV replication inhibitor project, primary screen (AID 1109); conditions: Huh7 HCV replicon luciferase reporter, 48 h; higher = more signal;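 also: huh7 hepatoma cells harbouring a luciferase neomycin HCV replicon reporter; luciferase luminescence as measure of HCV replicon replication; test concentration not given here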
[3] = biological target: Left-right determination factor 2 (Homo sapiens) (UniProt O00292); assay: small molecules binding LEFTY2 protein – biochemical, small-molecule microarray, 635 nm fluorescence scan, primary screen (AID 1110); conditions: higher = more signal
[4] = biological target: Calmodulin-1 (Homo sapiens) (UniProt P0DP23); assay: small molecules binding calmodulin-1 with EGTA – biochemical, small-molecule microarray, Cy5-labelled CALM1, profiling panel (AID 1111); conditions: Cy5-CALM1 binding fluorescence, higher = more signal;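 also: labelled calmodulin applied in Tris saline Tween buffer holding calcium plus EGTA and DTT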
[5] = biological target: Calmodulin-1 (Homo sapiens) (UniProt P0DP23); assay: small molecules binding Ca-loaded calmodulin-1 – biochemical, small-molecule microarray, Cy5-labelled CALM1, plus calcium, artefact control for SMM control-protein annotation, profiling panel (AID 1112); conditions: Cy5-CALM1 binding fluorescence, higher = more signal;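 also: score merges spot fluorescence with signal to noise from triplicate slides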
[6] = probe aWnt5a binding to arrayed compounds – biochemical, biotinylated probe, 635/667 nm fluorescence, primary screen (AID 1113); conditions: small-molecule microarray, higher = more signal;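 also: score merges 667 nm fluorescence intensity with signal-to-noise per printed feature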
[7] = probe aShh binding to arrayed compounds – biochemical, biotinylated probe, 635/667 nm fluorescence, primary screen (AID 1114); conditions: small-molecule microarray, higher = more signal;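 also: probe is biotin-labelled aShh protein from a stem cell growth factor screen; measures binding of labelled protein to compounds printed on the slide; score merges feature fluorescence at 667 nm with signal-to-noise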
[8] = probe aNog binding to arrayed compounds – biochemical, biotinylated probe, 635/667 nm fluorescence, primary screen (AID 1115); conditions: small-molecule microarray, higher = more signal;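 also: probe is biotinylated aNog protein used at 0.15 µg/mL for 1 h at 4 C; z-score combines 667 nm fluorescence of each spot with its signal to noise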
[9] = biological target: Torsin-1A-interacting protein 1 (Homo sapiens) (UniProt Q5JTV8); assay: compound microarray binding of lysate hLAP1 – cell lysate, small-molecule microarray, COS7 lysate, 635/667 nm fluorescence, primary screen (AID 1116); conditions: 635 nm fluorescence, higher = more signal
[10] = biological target: Alpha-bungarotoxin (Bungarus multicinctus) (UniProt P60615); assay: compounds binding labelled alpha-BTX control protein – biochemical, small-molecule microarray, Alexa647 label, 635/667 nm fluorescence, artefact control for SMM control protein annotation, profiling panel (AID 1117); conditions: alpha-BTX-A647 binding fluorescence, higher = more signal
Alpha-bungarotoxin (Bungarus multicinctus), sequence (P60615 whole entry, looked up): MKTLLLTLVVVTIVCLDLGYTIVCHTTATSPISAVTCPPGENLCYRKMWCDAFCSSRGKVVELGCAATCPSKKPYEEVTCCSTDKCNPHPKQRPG

Torsin-1A-interacting protein 1 (Homo sapiens), sequence (Q5JTV8 whole entry, looked up): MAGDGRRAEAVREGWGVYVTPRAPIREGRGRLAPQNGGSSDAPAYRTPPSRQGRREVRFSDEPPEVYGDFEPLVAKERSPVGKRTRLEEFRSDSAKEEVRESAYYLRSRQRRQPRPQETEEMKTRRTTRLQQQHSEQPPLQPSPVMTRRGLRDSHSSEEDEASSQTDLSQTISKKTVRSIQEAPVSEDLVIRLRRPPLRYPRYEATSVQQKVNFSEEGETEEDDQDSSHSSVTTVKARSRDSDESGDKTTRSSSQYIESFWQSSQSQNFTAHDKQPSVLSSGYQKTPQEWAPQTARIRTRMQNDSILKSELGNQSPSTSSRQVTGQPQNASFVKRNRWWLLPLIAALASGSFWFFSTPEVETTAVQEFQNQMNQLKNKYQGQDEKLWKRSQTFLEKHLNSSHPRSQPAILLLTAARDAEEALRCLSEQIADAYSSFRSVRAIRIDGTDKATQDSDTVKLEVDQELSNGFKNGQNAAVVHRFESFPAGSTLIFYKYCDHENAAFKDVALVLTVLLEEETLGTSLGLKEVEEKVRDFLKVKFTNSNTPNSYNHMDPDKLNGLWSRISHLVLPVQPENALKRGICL
Left-right determination factor 2 (Homo sapiens), sequence (O00292 whole entry, looked up): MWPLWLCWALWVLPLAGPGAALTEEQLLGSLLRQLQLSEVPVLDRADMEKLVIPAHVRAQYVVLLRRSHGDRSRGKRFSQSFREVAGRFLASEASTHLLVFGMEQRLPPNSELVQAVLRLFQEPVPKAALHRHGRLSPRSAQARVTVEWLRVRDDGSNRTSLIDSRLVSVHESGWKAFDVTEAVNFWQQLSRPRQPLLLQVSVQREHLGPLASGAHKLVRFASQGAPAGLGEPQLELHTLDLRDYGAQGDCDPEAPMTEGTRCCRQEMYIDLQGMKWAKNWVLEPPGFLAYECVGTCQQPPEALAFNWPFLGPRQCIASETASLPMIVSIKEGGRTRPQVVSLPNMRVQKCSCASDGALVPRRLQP

Row | Compound | composite z-score [1] | z-score [2] | composite z-score [3] | composite z-score [4] | composite z-score [5] | composite z-score [6] | composite z-score [7] | composite z-score [8] | composite z-score [9] | composite z-score [10]
1 | COc1ccc(C#Cc2ccc3c(c2)[C@]2(C(=O)N3)[C@H](C(=O)O)[C@H]3C(=O)O[C@H](c4ccccc4)[C@H](c4ccccc4)N3[C@@H]2c2ccc(O)cc2)cc1 | 0.78 | -1.43 | -0.67 | 0.695 | 1.2 | -0.124 | 0.214 | -0.0446 | 0.286 | -0.204
2 | CC(C)[Si]1(C(C)C)OCc2cc(C3CC3)nc(-c3ccc(Oc4ccccc4)cc3)c21 | -1.16 | -2.24 | -0.168 | -0.289 | 0.631 | -0.18 | -0.117 | -0.0208 | -0.414 | -0.336
3 | [N-]=[N+]=Nc1ccccc1C[C@]1(C(=O)O)COC(c2ccc(OCCCO)cc2)=N1 | 0.118 | 0.928 | -0.856 | 0.166 | 0.897 | 0.0718 | 0.232 | 0.253 | -0.811 | -0.215
4 | O=C(O)[C@@H]1[C@@H]2C(=O)N(c3ccccc3)C(=O)[C@@H]2C[C@@H]1Sc1ccccc1 | -0.933 | 0.0105 | -0.603 | 0.172 | 0.474 | 0.0676 | 0.328 | -0.0554 | 0.351 | -0.909
5 | C=CCC(OC(C)=O)[C@@H]1[C@@H](N(Cc2ccc(-c3cccc(C(F)(F)F)c3)o2)C(=O)c2ccc(-c3ccccc3)cc2)c2cc(OCCCO)ccc2N1C(=O)Cc1ccc2ccccc2c1 (stereo not given in full) | -0.267 | -1.09 | -0.458 | -0.248 | 0.277 | -0.0981 | 0.0204 | -0.144 | -0.115 | -0.153
6 | COc1ccccc1CN1C(=O)c2ccccc2[C@](Cc2ccccc2I)(C(=O)O)[C@@H]1c1ccc(CO)cc1 | 1.42 | -0.127 | 0.717 | 1.36 | 0.477 | -0.123 | 0.336 | 0.182 | 0.152 | 1.21
7 | CN(C)C(=O)[C@@]1(Cc2ccccc2)N=C(c2ccc(OCCCO)cc2)O[C@H]1c1ccccc1 | 0.508 | -1.76 | -0.469 | 1.58 | 0.972 | 0.217 | 0.0654 | -0.332 | 1.44 | 0.907
8 | CN(C)C(=O)[C@]1(CCC(=O)OC(C)(C)C)N=C(c2ccc(OCCCO)cc2)O[C@@H]1c1ccccc1CN=[N+]=[N-] | 1.44 | -2.19 | -0.502 | 2.31 | 0.392 | 0.26 | 0.4 | 1.13 | 2.9 | 1.81
9 | COc1cc2c(cc1O)C=[N+](Cc1sc3ccccc3c1Cl)CC2 | -0.429 | -1.57 | 0.324 | -0.0659 | 0.0401 | -0.0403 | -0.0626 | 0.162 | 0.25 | 0.252
10 | CCCCCCCCCCC(O)C1C=CC2C(=O)N(c3ccccc3)C(=O)C2N1Nc1ccc(C#N)cc1 (stereo not given) | 1.38 | -1.57 | -0.157 | 2.48 | 1.19 | 0.203 | -0.164 | -0.889 | 1.47 | 1.19
11 | CC[C@@H]1C=C(C(=O)O)[C@H](c2ccccc2)N1S(=O)(=O)c1ccc(C)cc1 | 0.807 | -1.33 | 0.0801 | 1.6 | 1.03 | -0.113 | 0.162 | -0.398 | 0.599 | 1.39
12 | CCCN1C(=O)[C@@]2(Cc3ccccc31)N=C(c1ccc(OCCCO)cc1)O[C@H]2c1ccccc1 | 1.41 | -2.52 | -0.256 | 0.354 | -0.29 | 0.0857 | 0.123 | 0.587 | 1.28 | 1.17
13 | CC(C)C(CO)N1C(=O)[C@@H]2[C@H]3C(=O)OCC=C[C@H]3OC23C=CCN(c2ccc(Cl)cc2)C(=O)[C@@H]13 (stereo not given in full) | -0.0683 | -0.665 | -0.433 | -0.871 | -0.499 | -0.1 | 0.0278 | -0.196 | -0.344 | -1.17
14 | COc1ccc(C#Cc2ccc3c(c2)[C@]2(C(=O)N3)[C@H](c3ccc(OCCO)cc3)N3[C@H](c4ccccc4)[C@H](c4ccccc4)OC(=O)[C@H]3[C@@H]2C(=O)NC[C@H](O)c2ccccc2)cc1 | 1.43 | -2.21 | 0.428 | 1.12 | -0.126 | -0.0462 | -0.0146 | -0.157 | 0.64 | 1.87
15 | CC1CC/C=C\[C@H]2OC34C=CCN(Cc5ccccc5)C(=O)[C@H]3N(C(CO)C(C)C)C(=O)[C@@H]4C2C(=O)O1 (stereo not given in full) | -0.376 | -0.386 | -0.369 | -0.862 | -0.528 | -0.176 | -0.0709 | -0.12 | 0.344 | -0.677
16 | COC(=O)[C@@]1(Cc2ccc(OC)cc2)[C@H]2c3cc(C(=O)N(C)C)n(Cc4ccc(OC(F)(F)F)cc4)c3C[C@H]2CN1C(=O)c1ccccc1 | 0.38 | -3.63 | -0.0954 | 0.417 | 0.267 | -0.0807 | 0.337 | 0.196 | 1.58 | -0.114
17 | COCCOC(=O)N1C(=O)[C@@]2(c3ccccc31)[C@H](C(=O)NC[C@H](O)c1ccccc1)[C@H]1C(=O)O[C@H](c3ccccc3)[C@H](c3ccccc3)N1[C@@H]2c1ccc(O)cc1 | 1.44 | -0.986 | 0.768 | 0.573 | -0.522 | -0.0072 | 0.209 | 0.39 | 1.21 | 1.78

From PubChem BioAssay
